“And” between values parts separate entries of the source, which are not always exact repeats. Equal entries are not always repeated. Screen size: about 350,000 compounds; about 1,600 (0.46%) were called active. The sample holds actives, similar compounds and a random draw of the others, so the mix is not that of the screen.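 The calls were made as follows: active = every replicate reaching a set inhibition limit, whatever the replicate mean (cut at about 25% in these data); inconclusive = mean inhibition reaches that limit but some replicates miss it; inactive = the rest.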 More than one record can exist for a structure, and the calls need not agree.

Protein AF-9 (Homo sapiens), sequence (P42568 whole entry, looked up): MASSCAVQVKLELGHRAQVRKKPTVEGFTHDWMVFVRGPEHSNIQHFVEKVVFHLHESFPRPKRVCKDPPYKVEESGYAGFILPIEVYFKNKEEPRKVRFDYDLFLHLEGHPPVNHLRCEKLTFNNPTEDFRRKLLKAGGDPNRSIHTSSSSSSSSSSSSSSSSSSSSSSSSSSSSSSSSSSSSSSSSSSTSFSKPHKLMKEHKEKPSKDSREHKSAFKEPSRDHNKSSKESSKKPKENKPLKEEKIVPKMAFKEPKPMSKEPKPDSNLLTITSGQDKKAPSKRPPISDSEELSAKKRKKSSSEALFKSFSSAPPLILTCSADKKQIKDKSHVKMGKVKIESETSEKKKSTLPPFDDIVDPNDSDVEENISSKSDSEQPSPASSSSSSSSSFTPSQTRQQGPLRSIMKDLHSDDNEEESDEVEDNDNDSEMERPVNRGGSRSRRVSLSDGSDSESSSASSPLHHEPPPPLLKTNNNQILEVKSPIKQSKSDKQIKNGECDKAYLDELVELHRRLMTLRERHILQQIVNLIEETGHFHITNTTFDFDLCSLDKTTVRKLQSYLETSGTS

This test concerns the target Protein AF-9 (Homo sapiens) (UniProt P42568). As to the kind of experiment: inhibitors of AF4 peptide binding to AF9, primary screen, biochemical, AlphaScreen, biotin-AF4 peptide, FLAG-AF9, single point (AID 651704).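 Also: 0% = plate neutral control median and 100% = total signal loss.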 The following applies: at 10 µM, stronger effect = higher value. For orientation: Alpha assays give light when donor and acceptor beads are brought close together.
The inhibition is the relative decrease from the control value, in per cent. For `C[C@H]1CN([C@@H](C)CO)C(=O)c2c(c3ccccc3n2C)-c2ccccc2CO[C@@H]1CN(C)Cc1ccc2c(c1)OCCN2C`, the inhibition is 34.3% (active).
In the case of `O=C(CNC(=O)OCc1ccccc1)NC1CCCCNC1=O` (centres undefined) it was 48% (active).
With `COc1ccc(N2CCN(S(=O)(=O)c3ccc4c(c3)N(C(C)=O)CCO4)CC2)cc1`, the inhibition was 1.85% (inactive).
With `COc1ccccc1NC(=O)N(C)C[C@@H]1Oc2ncc(C#CCC(C)C)cc2C(=O)N([C@@H](C)CO)C[C@@H]1C`, the inhibition was -1.7% (inactive).
Turning to `CCCC#Cc1ccc([C@H]2[C@H]3CN(C(=O)c4cccnc4)CC(=O)N3[C@H]2CO)cc1`, the inhibition was 27.2% (active).
Then `O=C(c1ccccc1)c1ccc(C(=O)N2CCN(c3ccccc3)CC2)cc1`, with -1.66% (inactive).
Then `C[C@H](CO)N1C[C@H](C)[C@H](CN(C)Cc2ccc(C(F)(F)F)cc2)Oc2ccc(N(C)C)cc2CC1=O`, with 15.8% (inactive); and `CO[C@H]1CN(C)C(=O)c2cc(NS(=O)(=O)CC(F)(F)F)ccc2OC[C@H](C)N(C(=O)c2ccc3c(c2)OCO3)C[C@H]1C`, with -1.49% (inactive); and `Cc1cc(=O)n2nc(N3CCCC(C(=O)NCc4cccc(Cl)c4)C3)sc2n1` (centres undefined), with 2.52% (inactive).
Then `CN1CCN(C(=O)C[C@H]2C[C@@H]3c4cc(NC(=O)Nc5ccc(C(F)(F)F)cc5)ccc4O[C@@H]3[C@H](CO)O2)CC1`, with 6.81% (inactive); and `COc1ccc2c3c(n(C)c2c1)[C@@H](CO)N(Cc1ccncc1)CC31CN(C(=O)C2CCCCC2)C1`, with -2.52% (inactive).
As to `COc1ccccc1NC(=O)Nc1ccc2c(c1)OC[C@H](C)NC[C@H](C)[C@@H](OC)CN(C)C2=O`, the inhibition is 1.19% (inactive).
In the case of `COc1ccc(Cn2c(=S)[nH]c3cc(C(=O)NCCCN4CCOCC4)ccc3c2=O)cc1` it was -9.96% (inactive).
In the case of `CCCC#Cc1ccc([C@H]2[C@@H](CO)N3C(=O)CN(C(=O)c4ccncc4)C[C@H]23)cc1` it was -2.78% (inactive).
Regarding `O=C(N[C@H]1CC[C@H](CCn2cc(C3(O)CCCC3)nn2)O[C@H]1CO)C1CC1`, the inhibition was -0.223% (inactive).
Regarding `COc1ccc2[nH]c3c(C)c4cc[n+](C)cc4c(C)c3c2c1`, the inhibition is 57.7% (active).
Then `O=C1Nc2cc(C(=O)N3CCC(N4CCCCC4)CC3)ccc2S/C1=C\c1ccccc1`, with 32.5% (active); and `CC(C)CC#Cc1cnc2c(c1)C(=O)N([C@@H](C)CO)C[C@@H](C)[C@@H](CN(C)C(=O)c1cccnc1)O2`, with -2.62% (inactive).
In the case of `COc1ccc(CNC(=O)C[C@@H]2CC[C@H](NC(=O)c3cccc(F)c3)[C@H](CO)O2)cc1` it was 0.518% (inactive); in that of `C[C@@H]1CN([C@H](C)CO)C(=O)Cc2cc(N(C)C)ccc2O[C@@H]1CN(C)Cc1ccccc1`, 3.48% (inactive).
Regarding `COc1ccccc1S(=O)(=O)N(C)C[C@@H]1Oc2cc(C#CCC3CCCC3)ccc2S(=O)(=O)N([C@H](C)CO)C[C@H]1C`, the inhibition is 2.17% (inactive).
Then `O=C(N/N=C/c1sc(N2CCCCC2)nc1-c1cccs1)c1cccnc1`, with 26.1% (active); and `Cc1cccc(C)c1NC(=O)CNC(=O)c1ccc2c(c1)OCCO2`, with -2.49% (inactive); and `Cc1ccc2cc(C)c(N3CCN(c4ccc(F)cc4)CC3)nc2c1`, with -1.83% (inactive).
Turning to `Cc1ccc(Nc2cc(C)nc3c(C)ccc([N+](=O)[O-])c23)cc1`, the inhibition was 33.4% (active).
Then `C/C=C/c1ccccc1[C@@H]1[C@@H](C#N)N(C(=O)Cc2ccccn2)[C@H]1CO`, with 0.68% (inactive); and `CCS(=O)(=O)N1CCC(N2CCN(c3ccccc3)CC2)CC1`, with -4.72% (inactive); and `COc1ccccc1NC(=O)Nc1nnc(Cc2ccc(F)cc2)s1`, with 3.41% (inactive).
For the compound `O=C(C[C@H]1CC[C@H]2[C@@H](COC[C@H](O)CN2C(=O)c2ccncc2)O1)NCc1cc(F)cc(F)c1`, the inhibition was -16% (inactive).
Regarding `COc1ccc2c3c(n(C)c2c1)[C@@H](CO)N(Cc1ccccc1)CC31CN(C(=O)C2CC2)C1`, the inhibition is 2.25% (inactive).
For the compound `CN(C)CCNC(=O)c1cccc(-c2cnc3c(NC=O)cc(-c4cccc(C(F)(F)F)c4)cn23)c1`, the inhibition is 37.1% (active).
In the case of `COc1ccc2c3c(n(C)c2c1)[C@H](CO)N(C(C)=O)CC31CN(C(=O)c2cnccn2)C1` it was -3.28% (inactive); in that of `C/C(=N\NC(=O)c1ccccc1F)c1ccccn1`, -1.33% (inactive); in that of `Cc1ccccc1C(=O)Nc1ccccc1NC(=O)c1ccccc1C`, 0.679% (inactive).
In the case of `COc1ccc2c3c(n(C)c2c1)[C@@H](CO)N(Cc1ccccc1F)CC31CCN(C(=O)C2CCOCC2)CC1`, the inhibition is 1.15% (inactive).
In the case of `CCCNC(=O)C[C@H]1C[C@H]2c3cc(NC(=O)NC4CCCCC4)ccc3O[C@H]2[C@H](CO)O1`, the inhibition is 5.96% (inactive).
On to `COc1cccc(-c2ccc([C@@H]3[C@H]4CN(C(=O)c5cccnc5)CC(=O)N4[C@H]3CO)cc2)c1`, for which the inhibition was 0.197% (inactive).
Then `Cn1cnc(S(=O)(=O)NC[C@@H]2CC[C@@H]3[C@@H](CN3Cc3nccs3)O2)c1`, with -5.79% (inactive).
Then `CO[C@@H]1CN(C)C(=O)c2cc(NC(C)=O)ccc2OC[C@H](C)N(Cc2ccccn2)C[C@H]1C`, with -0.12% (inactive).
In the case of `Cc1ccc2c(c1)C1CN(C)CCC1N2S(=O)(=O)c1ccc(Oc2ccc([N+](=O)[O-])cc2)cc1` (centres undefined) it was 20.9% (inactive) and 27.4% (active).
Regarding `CCCN1[C@@H]2c3ccc(-c4ccccc4)c(=O)n3C[C@@H]2[C@@H](CO)[C@@H]1C(=O)N(C)C`, the inhibition is -2.05% (inactive).
Then `CC(=O)Nc1cc(-c2ccc(N3CCN(C)CC3)cc2)cn2c(-c3ccc(F)cc3)cnc12`, with 26.2% (active); and `N#C[C@@H]1[C@H](c2ccccc2-c2cccc(F)c2)[C@@H](CO)N1C(=O)C1CCCC1`, with -0.992% (inactive); and `Cn1cnc(S(=O)(=O)N2C[C@H](O)COC[C@@H]3O[C@H](CC(=O)NC4CCCC4)CC[C@H]32)c1`, with -0.241% (inactive).
In the case of `O=C(c1ccccn1)N1CC2(C1)[C@@H](c1ccccc1)[C@@H](CO)N2C(=O)C1CCC1` it was 0.755% (inactive).
Consider `CC=Cc1ccc2n(c1=O)C[C@H]1[C@H](CO)[C@@H](C(=O)NC3CCCC3)[C@@H]2N1C(=O)c1cnccn1` (mixture of isomers), for which the inhibition was -3.71% (inactive).
As to `Cc1noc(C)c1NC(=O)N(C)C[C@@H]1OCCCC[C@@H](C)Oc2ccc(NC(=O)C3CCCCC3)cc2C(=O)N([C@@H](C)CO)C[C@H]1C`, the inhibition is -0.114% (inactive).
In the case of `C[C@@H]1CCCCO[C@H](CN(C)Cc2ccc(C(F)(F)F)cc2)[C@H](C)CN([C@@H](C)CO)C(=O)c2cc(N(C)C)ccc2O1` it was 29.4% (active).
In the case of `Cc1ccccc1S(=O)(=O)N1CC[C@H]2[C@H](CO)Nc3ccc(-c4cccc(F)c4)cc3[C@H]21` it was -2.53% (inactive); in that of `COc1cccc(S(=O)(=O)Nc2ccc3c(c2)[C@H]2C[C@H](CC(=O)N4CCCCC4)O[C@@H](CO)[C@H]2O3)c1`, 0.52% (inactive); in that of `N#C[C@@H]1[C@H](c2ccccc2C2=CCCCC2)[C@@H](CO)N1S(=O)(=O)c1cccc(F)c1`, -2.55% (inactive).
In the case of `O=C(C1CCCC1)N1CC(=O)N2[C@H](C1)[C@@H](c1ccc(-c3cccnc3)cc1)[C@@H]2CO` it was -2.09% (inactive); in that of `CCNC(=O)C[C@H]1CC[C@@H](NC(=O)C2CCOCC2)[C@@H](CO)O1`, 1.25% (inactive).
As to `Cc1ccc2c(c1)C1CN(C)CCC1N2C(=S)Nc1ccc(OC(F)F)cc1` (centres undefined), the inhibition was 5.25% (inactive).
For the compound `COc1ccc2c3c([nH]c2c1)[C@@H](CO)N(Cc1cccc(F)c1)CC31CN(CC2CC2)C1`, the inhibition was 23.8% (inactive).
As for `Nc1ccc(N=Nc2ccccc2Cl)c(N)n1`, the inhibition is 31.4% (active).
As to `COCCNC(=O)C1CCN(C(=O)C2CC(=O)N(c3ccc(C)cc3)C2)CC1` (centres undefined), the inhibition was 50.4% (active).
In the case of `CN(C)C(=O)c1cccc(-c2ccc([C@H]3[C@H](CO)N4C(=O)CN(C(=O)C5CCCCC5)C[C@@H]34)cc2)c1` it was -3% (inactive); in that of `CC(O)c1ccc(OCCN(C)c2ccccn2)cc1` (centres undefined), -3.42% (inactive).
Regarding `COc1ccc(N2CCC(CNC(=S)Nc3c(C)cccc3C)C2)cc1` (centres undefined), the inhibition was 18.6% (inactive).
In the case of `CN(C)C(=O)C[C@@H]1CC[C@@H](NC(=O)NC2CCCC2)[C@@H](CO)O1` it was -1.49% (inactive).
In the case of `O=C(Nc1ccccc1)N1CC(=O)N2[C@@H](CO)[C@H](c3ccc(C#CC4CCCC4)cc3)[C@@H]2C1` it was 7.61% (inactive); in that of `O=C(C[C@@H]1CC[C@@H]2[C@H](COC[C@@H](O)CN2S(=O)(=O)c2ccccc2)O1)NCC1CCCCC1`, 33.9% (active).
In the case of `CN(C)c1ccc(C2N(C)C(=O)c3ccccc3N2C)cc1` (centres undefined) it was 2.23% (inactive).
For `O=C(NCCCN1CCN(c2ccc(F)cc2)CC1)Nc1ccc([N+](=O)[O-])cc1`, the inhibition is 25.7% (active).
As for `O=C(Nc1ccccc1)C1CCN(C(=O)c2ccc(Br)cc2)CC1`, the inhibition is -2.26% (inactive).
In the case of `O=C(NCCc1ccc(C(F)(F)F)cc1)c1ccc2c(c1)OCO2` it was -0.679% (inactive).
In the case of `C[C@@H]1CN([C@H](C)CO)C(=O)c2c(c3ccccc3n2C)-c2ccccc2CO[C@@H]1CN(C)Cc1ccc(F)cc1` it was 0.52% (inactive); in that of `Cc1ccc(S(=O)(=O)N2CCCCC2)cc1NC(=O)c1cccnc1`, 2.47% (inactive); in that of `CCOC(=O)c1ccc(NC(=O)C2CC(=O)N(c3ccc4c(c3)OCCO4)C2)cc1` (centres undefined), -0.164% (inactive).
`COc1cccc2sc3cc(NCC[C@@H]4CCCN4C)ccc3c(=O)c12`: the inhibition is 3.58% (inactive).
In the case of `COCC#Cc1ccc([C@@H]2[C@H]3CN(C(=O)C4CCOCC4)CC(=O)N3[C@H]2CO)cc1`, the inhibition was -0.325% (inactive).
Regarding `COc1ccc(N2CCN(C3CCCCC3NS(=O)(=O)c3ccccc3)CC2)cc1` (centres undefined), the inhibition is 36.3% (active).
Then `CN(C)CC(=O)N1[C@H](C#N)[C@H](c2ccccc2-c2cccc(C(=O)N(C)C)c2)[C@@H]1CO`, with -2.16% (inactive).

The record behind these values is PubChem BioAssay AID651704 (Broad Institute, 2012).
